Out of some 400,000 compounds screened, about 2,100 (0.53%) were called active. Inconclusive results (about 14%) are left out. No rule for the calls is given here. Only a selection was taken, and actives are over-represented in it overall.
What follows are compounds tested against Ataxin-2 (Homo sapiens) (UniProt Q99700) (assay: qHTS for Inhibitors of ATXN expression.).
Assay type: functional

Sequence of Ataxin-2 (Homo sapiens) (Q99700 whole entry): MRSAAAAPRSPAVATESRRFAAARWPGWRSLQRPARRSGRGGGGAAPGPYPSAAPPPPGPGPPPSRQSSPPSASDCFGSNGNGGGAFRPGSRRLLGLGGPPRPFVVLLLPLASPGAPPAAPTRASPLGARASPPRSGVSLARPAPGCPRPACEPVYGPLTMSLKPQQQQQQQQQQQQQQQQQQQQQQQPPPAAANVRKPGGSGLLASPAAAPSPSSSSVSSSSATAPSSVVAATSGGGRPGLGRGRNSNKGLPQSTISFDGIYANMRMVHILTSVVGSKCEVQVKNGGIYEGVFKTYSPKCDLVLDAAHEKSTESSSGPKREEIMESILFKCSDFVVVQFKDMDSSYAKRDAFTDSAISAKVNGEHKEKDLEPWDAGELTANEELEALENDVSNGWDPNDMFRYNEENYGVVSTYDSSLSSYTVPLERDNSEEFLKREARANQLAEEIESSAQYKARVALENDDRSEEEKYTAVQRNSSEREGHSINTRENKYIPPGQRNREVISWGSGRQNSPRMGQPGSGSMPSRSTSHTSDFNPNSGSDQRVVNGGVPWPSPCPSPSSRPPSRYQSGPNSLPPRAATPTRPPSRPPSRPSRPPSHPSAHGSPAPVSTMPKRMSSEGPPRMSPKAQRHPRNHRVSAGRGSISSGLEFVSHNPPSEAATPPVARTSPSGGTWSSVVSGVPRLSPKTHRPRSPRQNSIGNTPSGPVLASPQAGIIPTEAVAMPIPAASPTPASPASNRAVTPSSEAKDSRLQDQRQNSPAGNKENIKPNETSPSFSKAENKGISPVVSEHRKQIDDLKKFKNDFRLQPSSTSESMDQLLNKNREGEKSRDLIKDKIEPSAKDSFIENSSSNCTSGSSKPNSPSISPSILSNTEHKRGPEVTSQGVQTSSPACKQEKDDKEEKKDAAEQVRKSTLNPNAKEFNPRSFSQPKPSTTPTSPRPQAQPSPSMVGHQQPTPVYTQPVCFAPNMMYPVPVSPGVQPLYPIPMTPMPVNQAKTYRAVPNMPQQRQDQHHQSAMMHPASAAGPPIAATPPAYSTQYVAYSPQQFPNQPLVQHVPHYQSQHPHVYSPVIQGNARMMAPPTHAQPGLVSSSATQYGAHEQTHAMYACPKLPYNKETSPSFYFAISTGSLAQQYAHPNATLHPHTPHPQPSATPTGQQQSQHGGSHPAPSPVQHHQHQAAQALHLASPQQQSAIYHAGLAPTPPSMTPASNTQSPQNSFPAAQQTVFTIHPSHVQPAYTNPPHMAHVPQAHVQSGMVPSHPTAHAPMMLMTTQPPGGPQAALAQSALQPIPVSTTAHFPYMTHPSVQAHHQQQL

| Structure (SMILES) | Potency |
| --- | --- |
| Nc1[nH]c(C(=O)c2ccccc2)c(-c2ccc(Cl)c(F)c2)c1C(=O)NCCc1c[nH]c2ccccc12 | 35.5 µM (active) |
| CNc1ccc(Br)cc(C(=O)/C=C/c2cc(OC)ccc2OC)c1=O | 39.8 µM (active) |
| FC(F)(F)c1ccccc1/C=N/Nc1ccccn1 | inactive |
| Cc1cc(NN)nc(NS(=O)(=O)c2ccc(Cl)cc2)n1 | inactive |
| CC1(C)CC2CC(C)(CN2C(S)=Nc2ccccc2)C1 (centres undefined) | inactive |
| N#CC1=CN(Cc2ccccc2)C=C(/C=N/Nc2ccccc2)C1 | inactive |
| O=C(CC1C(=O)NCCN1C(=O)Nc1ccc(F)cc1)Nc1ccc(F)cc1 (centres undefined) | inactive |
| Cc1ccc(N2C(=O)/C(=C\Nc3ccccc3-c3nnc(S)nc3O)c3ccccc3C2=O)c(C)c1 | 17.8 µM (active) |
| COc1cccc(Cc2nc3ccccc3nc2SCC(=O)NCCc2ccccc2)c1 | 35.5 µM (active) |
| COc1cc(C(=O)NCCCNc2nc3cc(C)c(C)cc3cc2C#N)cc(OC)c1OC | inactive |
| Cc1cccc(NC(=O)c2cc(-c3cc(Cl)ccc3O)[nH]n2)c1 | inactive |
| CCCC1=Nc2ncnn2C(c2cccs2)/C1=C(\O)OCC (centres undefined) | inactive |
| CCN(CC)CCN1C(=O)/C(=C\c2ccc(Cl)c([N+](=O)[O-])c2)S/C1=N\c1ccc(OC)cc1 | 28.2 µM (active) |
| Cc1ccc(CNC(=O)c2sc3nc(-c4ccc(F)cc4)ccc3c2N)cc1 | inactive |
| COc1ccccc1NC(=O)/C=C/C(N)=O | 39.8 µM (active) |
| CC(C)(C)OC(=O)N1CCC(NC(=O)c2[nH]cnc2C(=O)Nc2cccc(Cl)c2)CC1 | 35.5 µM (active) |
| O=C(COc1ccc(Br)cc1)N1CCc2ccccc21 | inactive |
| CCOc1ccc2nc3ncccc3c(O)c2c1 | inactive |
| COc1ccc(C(=O)c2c(N)sc3c2CCN(C(=O)OC(C)(C)C)C3)cc1 | inactive |
| COCCn1c(SCC(=O)NC2CCCCC2)nnc1-c1ccncc1 | inactive |
| CCN(CC)c1ccc2c(C)cc(=O)oc2c1 | inactive |
| Cc1cccn2c(=O)c3cc(C(=O)NCC4CCCO4)c(=N)n(C4CCCCC4)c3nc12 (centres undefined) | inactive |

| Structure (SMILES) | Potency |
| --- | --- |
| CCOc1ccc(CC(=O)Nc2c(C(=O)c3ccccc3)oc3ccc(Cl)cc23)cc1OCC | inactive |
| CCn1c(/C=C/c2cc[n+](C)cc2)nc2ccccc21 | inactive |
| CCC(CC)COC(=O)C1=C(C)NC(=O)NC1c1ccc([N+](=O)[O-])cc1 (centres undefined) | inactive |
| CC[C@@]1(O)C(=O)OCc2c1cc1n(c2=O)Cc2cc3c(CN(C)C)c(O)ccc3nc2-1 | inactive |
| Cc1ccccc1-c1ccc(/C=C2/SC(N3CCOCC3)=NC2=O)o1 | inactive |
| CC(C)C1Cc2c(sc3ncnc(NN)c23)CO1 (centres undefined) | inactive |
| CCOC(=O)c1c2ccc(OCC(=O)NN)cc2n2ccccc12 | inactive |
| O=C(O)c1ccc(-c2ccc(/C=C3\NC(=O)N(Cc4ccc(Cl)cc4)C3=O)o2)cc1Cl | inactive |
| Cc1ccc(N2C(=O)/C(=C\Nn3cnnc3)c3ccccc3C2=O)cc1 | inactive |
| Cc1c(CCC(=O)NCCCN2CCCC2=O)c(=O)oc2c(C)c(O)ccc12 | inactive |
| O=C(/C=C/c1cccnc1)c1cccc(O)c1 | 26.7 µM (active) |
| Cc1ccc(C)c(OCC(O)CN2CCC(CN3C(=O)c4cccc5cccc(c45)C3=O)CC2)c1 (centres undefined) | 39.8 µM (active) |
| CC(=O)NCCNc1nc2c(-c3cccc(C(F)(F)F)c3)nnn2c2ccccc12 | inactive |
| Cc1ccc(S(=O)(=O)c2cc3ccccc3nc2N)cc1 | inactive |
| CCN(CCCNC(=O)c1cc(Nc2ccccc2OC)nc2ccccc12)c1cccc(C)c1 | inactive |
| O=C(O)c1ccc(NC2=C/C(=N/S(=O)(=O)c3ccccc3)c3ccccc3C2=O)cc1 | 39.8 µM (active) |
| COc1ccc(OC)c(S(=O)(=O)Nc2ccc(O)c3ccccc23)c1 | 28.2 µM (active) |
| Cc1c(NC(=O)CCC2CCCCC2)cc(C(=O)N2CCOCC2)cc1[N+](=O)[O-] | inactive |
| Cc1cc(C)nc(OC(C(=O)O)C(OCCc2ccccc2)(c2ccc(F)cc2)c2ccc(F)cc2)n1 (centres undefined) | inactive |
| COc1ccc(C(CCN2CCCC(C)C2)c2c(OC)cc(OC)c3c(-c4ccccc4)cc(=O)oc23)cc1 (centres undefined) | 31.6 µM (active) |
| COc1ccc(C(=O)/C(C#N)=N/Nc2ccc([N+](=O)[O-])cc2)cc1 | 10 µM (active) |
| CSc1ccc(/C=C2\CCn3c2nc2cc(C(=O)O)ccc2c3=O)cc1 | inactive |

| Structure (SMILES) | Potency |
| --- | --- |
| CC(C)C[C@@H](COCc1cccc(Cl)c1)N1CCN(C(=O)c2ccc(C(F)(F)F)cc2)CCC1=O | 22.4 µM (active) |
| CC(C)Oc1ccc(C(CCN)C2CCCCC2)cc1 (centres undefined) | 25.1 µM (active) |
| COC(=O)CCNC(=O)c1ccc2nc(Cc3ccc(OC)cc3)oc2c1 | inactive |
| Cc1cc(-c2sccc2Br)nc(-n2cccc2)n1 | inactive |
| COc1cc(C)c(/C=C(\C#N)C(=O)Nc2ccc(C)cc2)cc1C(C)C | inactive |
| CCCCN(CCCC)S(=O)(=O)c1ccc(C(=O)Nc2sc3c(c2C(N)=O)CCN(CC)C3)cc1 | inactive |
| CCCCCC(=O)N1C[C@H](n2cc(COC(=O)c3ccccc3)nn2)[C@@H](O)C[C@@H]1c1ccc(Cl)cc1 | 39.8 µM (active) |
| CN1C(=O)/C(=N\c2ccc(Cl)cc2)c2c3ccccc3c(O)c3cccc1c23 | inactive |
| COc1ccc(NC(=O)CN2CCN(c3ccccc3)CC2)cc1 | inactive |
| C/C(=N\NC(=O)COc1ccc([N+](=O)[O-])cc1)c1ccco1 | inactive |
| O=C(CSc1ccccc1)NCCc1ccc(F)cc1 | inactive |
| COc1cc2c(C#CCCO)c(-c3ccc(C#N)cc3)oc(=O)c2cc1OC | inactive |
| CCN(CC)c1ccc2cc(-c3nnc(-c4cccc(Cl)c4)o3)c(=O)oc2c1 | inactive |
| CCCCn1c(N)c(N(CC)C(=O)c2cc(OC)cc(OC)c2)c(=O)[nH]c1=O | inactive |
| Nc1ccc(SCc2nc3cccc4c3n2CCC4)cc1 | inactive |
| CCOc1ccc(NS(=O)(=O)c2ccc(C(=O)NCC3CCCO3)cc2)cc1 (centres undefined) | inactive |
| CC(=O)N1CCN(S(=O)(=O)c2ccc(F)c(Cl)c2)CC1 | inactive |
| CN(C(=O)COC(=O)c1cccnc1O)C1CCCCC1 | inactive |
| CCC(C)(C)n1nnnc1C(c1ccc(F)cc1)N1CCC(C(N)=O)CC1 (centres undefined) | inactive |
| O=C(CCl)/N=c1\sccn1Cc1ccccc1Cl | 31.6 µM (active) |

Source: ChEMBL document CHEMBL1201862, “PubChem BioAssay data set” (2004)
